Z-score data for 69 sequences are collected here from PubChem BioAssay AID1508600 (Functional Genomics Laboratory (NCATS/FGL), 2020).

Hit rate of the full screen: of about 53,000 sequences, about 3,700 (7%) were called active.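 How the source made its calls: active means gene knockdowns whose robust z-score for IL-1 alpha signal is at least 2 or at most -2, so actives lie on both sides; inactive means the rest.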 Only a selection was taken, and actives are over-represented in it overall.

This assay is described as follows: Components of the Cytosolic LPS Sensing Pathway: Gene Identification via Genome-wide siRNA Screen.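 Further: robust z of the log signal after scaling to non-targeting control siRNA wells of the plate.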 Conditions: RAW264.7 macrophages, IL-1a HTRF, actives lie on both sides, screened at 100 nM (by protocol), cells primed 5 h with Pam3CSK4 first. An outline of the steps: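 Cells (RAW264.7, 1×10^4 per well) were transfected with siRNA at 100 nM and cultured 48h at 37 degrees C. Pam3CSK4 was added for 5 hours; LipidA transfection followed for 24 hour. IL-1a was then measured by HTRF.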
A general note: In TR-FRET formats the signal depends on donor and acceptor labels being close together.
In the case of “GGAAGUCAACAAUGCAUUCTT against Olfr1451”, the z-score is -0.133 (inactive).

For GCCAGGACAAUCUGACUAUTT against Napsa, the z-score is 3.48 (active).

Take “GGCCUUUCACAACAUAAAATT against Chil6”: the z-score was -0.808 (inactive).

Consider GGAGCUGAAGCAAAGACAGTT against Svbp, for which the z-score is -0.599 (inactive).

Regarding GGAGUUGACCACACUGCUUTT against Smtn, the z-score is -1.09 (inactive). On to GGAAAUACGGCAGAACCCUTT against Kcnk9, for which the z-score was -2.54 (active). The result for GGAUCUCGAGUCUCAUCUCTT against Ccdc166 reads 0.851 (inactive); that for GCCUGGUUAUUAAUUUAUCTT against Dzank1, -0.724 (inactive); that for GGUUGACAACACAUCUGCUTT against Ugt2b34, -0.766 (inactive). The result for GGAAACAAGAAGAACGAUGTT against Camk2a reads 1.47 (inactive); that for GGGUUCAAAAGCCCAUAUUTT against Gm6787, 0.206 (inactive). In the case of CCUGAAUUACAGGGACCAGTT against Znrd1 it was 3.49 (active); in that of GCAACUUAAAGGCAUCUCCTT against Sntn, 1.53 (inactive). Regarding GGGAGAAGUGCUGUGGAUUTT against Fras1, the z-score is 0.401 (inactive). In the case of GGAUCUGAAGGAAUACUUUTT against Lmf1 it was 1.69 (inactive); in that of GGCCCUUACUUCCACAUCATT against Fam104a, -0.711 (inactive). For the sequence GGUGUCUGCGUGAAGAUCATT against Cacng8, the z-score was 2.81 (active). The result for GCCUAUCGUCCAGAUUAUCTT against Senp1 reads 0.919 (inactive); that for GCCGAGGCUGUUGUGUUGATT against Gpaa1, -1.04 (inactive). Consider CGGACAAAGGACGAGUGUUTT against Fn3krp, for which the z-score is 3.02 (active). The result for GGAGAACGUGGUACAAAGUTT against Sncg reads -1.27 (inactive). Regarding GGAGACAUGGACCAUGGCUTT against Mapt, the z-score was 0.37 (inactive). Turning to GCAUACCAUCUUAUUUUGGTT against Sptlc1, the z-score is 0.159 (inactive). The result for GGAAAAAGAGGCCUCAAAGTT against Nek5 reads 1.46 (inactive); that for GGCCAAAGUCCACACAAGUTT against Naaa, 2.12 (active). The result for GGGAAGUCAUUCACAUAUUTT against Rab39b reads -1.58 (inactive); that for “GGAUCAGAGAAGGAAAAAATT against Hspa12a”, -1.98 (inactive); that for GGAGAAAUUUAAGAAGAGUTT against Xrcc5, 0.674 (inactive). The result for GGUUGCAUCACAGCGUAUATT against Phlpp1 reads 0.759 (inactive); that for GCUUCACUCCACCUUUCAGTT against Prkcg, 0.767 (inactive); that for CCAUGGACCAAAUGAAGUUTT against Cd44, 2.59 (active).

For GCCCAUUAUGGUUAAAGAATT against Ccnb3, the z-score was -0.311 (inactive). In the case of GGAAAAUGAUAGCAGACAUTT against Zfp810 it was -1.72 (inactive); in that of GGAAGAAUCUGUUACUUUUTT against Rad1, -0.693 (inactive). In the case of GCCGUCUACCCUGAUAACATT against Cp it was 0.67 (inactive).

Take CGAUACACUGGUGCCCUAUTT against Tmem201: the z-score was -0.158 (inactive). In the case of GGUACAUGAUUACCAGCCUTT against Sdk2 it was -2.26 (active). The result for “CCCUAUAAAGAGAAAUUGGTT against Zfp663” reads -0.166 (inactive); that for GGGAAUGCACUACAACUACTT against Chpf, 1.16 (inactive).

Turning to GGUCACUUCCUUAAUUUUATT against Disc1, the z-score was -1.62 (inactive). The result for GGCCAAGUCUGGAAUCACUTT against Angel2 reads -2.42 (active); that for GACACUGUCAAAUUAUGGATT against Vmn1r74, -0.581 (inactive); that for CCUACCUAUUUAUCAAAGATT against Sgms1, 0.977 (inactive). In the case of GGCGAAUUGUAUUUGAAAGTT against Lactb it was 0.686 (inactive); in that of CCAACCAAAGAUGAAUUGUTT against Usp19, -0.445 (inactive); in that of GGCUAGAAAACCUCUAUCUTT against Lrrc18, -2.11 (active). The result for GGAGAAGGAGCUGGAAACGTT against Cttn reads 0.645 (inactive). For the sequence GGUAGGAUGAGUUGAAGAGTT against AF366264, the z-score was 0.0631 (inactive).

CCACUUUUGUAAUGGAAGCTT against Mfsd6l: the z-score is 1.89 (inactive). In the case of GCUACUCAGUCAUUGAGCCTT against Tatdn2, the z-score was -1.85 (inactive). On to GAUUAGCAUCCAUGAACACTT against Tcl1b2, for which the z-score was 2.16 (active).

On to GGGACUUUGGUCAAUAAUGTT against Tcf19, for which the z-score was 0.247 (inactive).

As for GGAAAUCAGAGCUGAGUUATT against Ankrd6, the z-score was 0.0763 (inactive). As for GCCAUCUACUCUUUAAAUATT against Pdha1, the z-score was 0.351 (inactive).

GGUCAGAAGAGAUGCCAAUTT against Hcar1: the z-score is -0.494 (inactive). Regarding GGCCUGCUAUAUGCAUUCCTT against Krtap12-1, the z-score was 0.974 (inactive). With CCUCAACUCCCUGUCACACTT against Rnaseh2a, the z-score is 0.944 (inactive).

Regarding GGAGAUUUCAUGAACUCUGTT against Srrm3, the z-score was -0.141 (inactive). The result for CCUAUUCCAUUGACAAUGATT against Tubb2a reads 0.286 (inactive). In the case of GGCGAAAUCUGCUAGAGUATT against Tppp3 it was 2.3 (active); in that of GGACCAGAAACGCAUGCUUTT against Maml3, -0.762 (inactive).

In the case of CCUAGAAGCUAAUUACCAATT against Saa4, the z-score is -0.946 (inactive). In the case of GCAAGAUACUGACCACUAGTT against Krt25 it was 0.14 (inactive). In the case of GGUUUUUUGUAGCAAACAGTT against Phc2, the z-score was -2.7 (active). As to CCGAUCAUUAUGAGCAUACTT against Nxf7, the z-score was -1.76 (inactive). As for GCAGCAUCGCUAUGUCCUGTT against Ccl26, the z-score is 0.182 (inactive). In the case of GGGAGAAGUAAGUGUUAUCTT against Npy2r, the z-score was 3.86 (active). The result for GGCUUACCUGGUCUACUCCTT against Wnt8b reads -0.95 (inactive); that for GCAAGCUAAUGAGCUACAATT against Samd9l, -0.107 (inactive).
